Source: PubChem
Myeloid diff 2: myeloid differentiation induction | ER-HoxA9 myeloid progenitors, lysozyme-GFP differentiation, flow cytometry | calls only at 10 µM | 1% of 360,000 active;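 active = normalized GFP-positive differentiation at or above the plate's own cutoff, the solvent-only control mean plus 3 SD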;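 also: cells exposed to compound for four days before flow analysis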
ABHD5-PLIN5 inh: inhibitors of human ABHD5-perilipin-5 interaction | Split G. princeps luciferase complementation, luminescence, 4 h | Q00G26+Q8WTS1 | AID 602281 | 0.78% of 360,000 active | inhibition, % at 4 µM;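 active = inhibition above the mean inhibition across every tested compound plus 3 SD, cut at about 22% in these data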;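 also: 0% = DMSO only wells and the 100% control is not disclosed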
H9c2 protect: modulators protecting cardiomyocytes from myocardial damage. H9c2 cardiomyocytes, H2O2 injury protection, ATPLite, 2 h. protection from H2O2 cell death, % at 20 µM. 0.63% of 360,000 active. AID 588492;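 active = compounds giving at least 50% protection of heart cells from peroxide-induced death in the single-dose screen, raw or plate-pattern-corrected value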;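 also: 0% = DMSO wells with peroxide and 100% = DMSO wells without peroxide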
sPLA2-III inh: Blocks human group III sPLA2 activity | Q9NZ20 | QFRET BODIPY PC-A2 liposome hydrolysis, fluorescence | inhibition, % at 12.2 µM | 0.56% of 370,000 active;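 active = inhibition above mean plus 3 SD of compounds lying within the high and low control bounds, cut at about 19% in these data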;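 also: 0% = median of test compound wells and 100% = no enzyme DMSO wells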
Rtt109 Vps75: C. albicans Rtt109 histone acetyltransferase inhibition; Q5AAJ8; purified Rtt109/Vps75, ThioGlo CoA-SH fluorescence, 4 h; inhibition, % at 34.9 µM; 0.16% of 330,000 active;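 active = inhibition of at least 50% in every replicate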
Target sequence (Q5AAJ8 whole entry, looked up): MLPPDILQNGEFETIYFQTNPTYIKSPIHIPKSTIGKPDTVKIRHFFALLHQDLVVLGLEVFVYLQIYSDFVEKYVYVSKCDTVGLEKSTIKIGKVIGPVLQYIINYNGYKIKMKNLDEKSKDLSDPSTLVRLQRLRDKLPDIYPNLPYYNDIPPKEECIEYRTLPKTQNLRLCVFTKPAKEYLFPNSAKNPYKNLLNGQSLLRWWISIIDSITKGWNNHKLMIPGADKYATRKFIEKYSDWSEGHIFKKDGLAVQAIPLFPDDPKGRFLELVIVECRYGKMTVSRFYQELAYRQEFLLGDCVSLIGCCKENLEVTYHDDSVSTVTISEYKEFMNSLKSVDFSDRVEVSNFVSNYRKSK
DAGLB inh: blocks human DAGLB lipase activity. HEK293T DAGLB membrane lysate, EnzChek fluorogenic substrate. Q8NCG7. inhibition, % at 5.17 µM. 0.059% of 340,000 active; in the data active = inhibition above about 34%;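 also: 0% = enzyme with vehicle and 100% = wells lacking enzyme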
Myeloid diff: promotes myeloid progenitor differentiation. shares compounds with Myeloid diff 2. ER-HoxA9 myeloid progenitors, GFP/Mac1 double-positive flow. calls only. 2% of 2,300 active. AID 651706;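 active = share of green or green-and-red cells above 9 and 9% in run 1 or 4 and 3% in run 2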
GFP autofluor: flagged as fluorescent in myeloid differentiation counter-screen | shares compounds with Myeloid diff 2 | ER-HoxA9 myeloid progenitors, no estrogen, GFP autofluorescence flow cytometry; vehicle wells 0%, positive control 100% | fluorescence response, % (no concentration beside the values) | 7.4% of 2,300 active;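 active = over 5% cells positive for green fluorescent reporter, or over 2% positive for both it and APC stain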;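 also: range taken on the double positive population between DMSO and positive control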
* marks the source's active call; other numbers are inactive results; i = inactive; ? = inconclusive; / = no result given; + = active, no number. Most compounds without a hit are left out; they make up all but 2.9% or so of the library.

SMILES	Myeloid diff 2	ABHD5-PLIN5 inh	H9c2 protect	sPLA2-III inh	Rtt109 Vps75	DAGLB inh	Myeloid diff	GFP autofluor
COc1ccc(N2C(c3ccsc3)=Cc3cc4c(cc3C2c2c[nH]c3ccccc23)OCO4)cc1 (stereo unspecified)	+	-5	/	4	/	/	i	2
COC(=O)c1ccccc1S(=O)(=O)N1CCC(C(=O)NC2=NCCS2)CC1	i	-5	-1	-3	-2	-7	/	/
Cn1c(-c2cccs2)[n+](C)c2ccccc21	i	-2	7	-1	2	1	i	0
N#CCc1nc2n(n1)Cc1ccccc1-2	i	4	3	3	73*	-5	i	0
O=[N+]([O-])c1cccc(-c2nc(-c3ccncc3)no2)c1	+	2	8	7	1	0	i	2
Cn1c(NCc2cccnc2)nc2cc(-c3cccc(C(=O)NCCO)c3)sc2c1=O	+	4	8	2	/	/	i	1
CCCCCNc1nc2sc3c(c2c(=O)n1-c1cccc(Cl)c1)CCN(C)C3	+	-1	-7	-6	8	-3	i	1
CC(=O)Nc1ccc(Nc2nc(C)c([N+](=O)[O-])c(Nc3ccccc3)n2)cc1	i	4	2	-5	9	5	/	/
Cc1ccc(CSc2nnc(-c3ccccc3)n2Cc2ccco2)cc1	/	/	/	-7	/	/	/	/
COc1ccc(CNC(=O)Cn2c(=O)oc3ccccc32)cc1OC	i	4	9	8	2	6	i	1
O=C(O)CCC(=O)NNC(=O)c1ccc(-c2ccccc2)cc1	i	-11	-2	3	-10	0	i	2
COc1ccc2[nH]c(=O)c(CN(Cc3ccco3)Cc3nnnn3Cc3ccccc3)cc2c1	i	20	66*	4	9	5	i	0
CC1(C)NC(=O)N(CCCCOc2ccc(Cl)cc2)C1=O	i	5	2	-4	-2	-1	i	0
COc1cc(NCC(=O)Nc2cccc(S(=O)(=O)N3CCCCC3)c2)cc(OC)c1OC	+	7	-8	-7	-3	-2	i	1
CCCc1ccc2oc(C(=O)NCCc3cnn(C)c3)c(C)c2c1	i	4	0	-7	5	-4	/	/
CC(C)c1ccccc1OCC(=O)N(C)CC(=O)Nc1ccc(F)cc1	i	-2	-4	-10	0	-1	/	/
Cn1c(=O)c2ccccc2n(Cc2ccccc2Cl)c1=O	i	4	-6	1	6	-2	i	0
COC(=O)c1cc(S(=O)(=O)N2CCOCC2)ccc1Sc1ccccc1N	i	16	0	-8	13	-3	i	0
CC(=O)C1C(c2ccc(F)c(F)c2)NC(=O)NC1(O)C(F)(F)F (stereo unspecified)	i	9	-7	-3	7	-1	i	0
O=C(Nc1cccc(NC(=O)c2nccc3ccccc23)c1)c1ccco1	+	6	-4	-5	/	-3	i	0
CCOC(=O)CCC(NC(=O)CC(=O)NC(CCC(=O)OCC)C(=O)OCC)C(=O)OCC (stereo unspecified)	i	-1	-3	-2	-1	0	/	/
Cn1c2ccccc2c(=O)c2ccc(NCc3ccc4c(c3)OCO4)cc21	+	-17	71*	-6	6	-1	i	2
COc1ccc(/C=C/C(=O)c2ccc(OC)cc2OC)cc1	i	0	-4	-11	2	-8	/	/
O=C(NCc1cc(C(F)(F)F)ccc1Cl)c1cccc2c1C(=O)c1ccc(N3CCCCC3)cc1S2(=O)=O	?	-4	6	-1	-7	-3	/	/
COc1ccc(N2C(=O)CC(NCCNc3ccc([N+](=O)[O-])cn3)C2=O)cc1 (stereo unspecified)	i	10	2	3	7	0	i	0
SMILES	Myeloid diff 2	ABHD5-PLIN5 inh	H9c2 protect	sPLA2-III inh	Rtt109 Vps75	DAGLB inh	Myeloid diff	GFP autofluor
O=C1CCCCN1CCc1c[nH]c2ccccc12	i	-4	4	1	-2	-1	/	/
C#CCNc1c2c(nc3nnnn13)CCCC2	i	-3	4	-1	-11	0	/	/
CCOc1ccccc1CN1CCN(Cc2c[nH]c3ccccc23)CC1CCO (stereo unspecified)	i	0	8	-20	-4	2	/	/
O=C1/C(=C/c2ccc(C(=O)O)cc2)CCC/C1=C\c1ccc(C(=O)O)cc1	i	15	22	-15	-7	0	/	/
Cc1cc(C(=O)O)c(CCCN)s1	i	4	-2	9	4	-2	i	0
COc1ccc(C(=O)N2CCc3cc(OC)c(OC)cc3C2c2ccc(OC)c(OC)c2)cc1 (stereo unspecified)	i	4	6	-2	-1	-3	i	0
CCN(Cc1cnn(C)c1)C(=O)CC1C(=O)NCCN1Cc1cccc(OC)c1OC (stereo unspecified)	i	1	3	1	-4	1	/	/
Cc1ccc(S(=O)(=O)N2CCN(C(=O)CN3CCN(c4ccc(O)cc4)CC3)CC2)cc1	+	6	2	-1	1	1	i	0
Cc1ccc(S(=O)(=O)N2CCOCC2)cc1NC(=O)CSc1nnnn1C	i	-2	4	12	-11	-1	/	/
COc1ccc(NC(=O)C2CCCN(S(C)(=O)=O)C2)c(OC)c1 (stereo unspecified)	i	4	6	12	-3	-1	/	/
COc1ccc(C(C)(O)c2nc(-c3cncnc3)cs2)cc1 (stereo unspecified)	i	7	-7	2	/	/	/	/
CCCCn1c(N)c(N(CC(C)C)C(=O)c2cc(-c3ccncc3)nc3ccccc23)c(=O)[nH]c1=O	+	10	4	-6	27	9	i	3
COC(=O)c1cc(NS(=O)(=O)c2ccc(NCc3cccnc3)c([N+](=O)[O-])c2)cc(C(=O)OC)c1	i	6	5	-3	1	-4	/	/
CCCCCCCCS(=O)C1CS(=O)(=O)CC1O (stereo unspecified)	i	-1	9	-4	-17	0	/	/
COc1ccc(CCNC(=O)C2CCN(S(=O)(=O)N3CCCCC3)CC2)cc1OC	i	2	-2	4	-2	2	/	/
O=c1c2ccccc2c(/C=N/NS(=O)(=O)c2ccccc2)c(O)n1-c1ccccn1	i	0	5	4	-3	-4	i	0
